HEK293 tox: cytotoxic in the GLP-1 receptor inverse agonist counter-screen. 410,000 compounds, 0.13% hits. HEK293 cAMP-luciferase reporter cells, luminescence, 24 h. Potency, µM (series often up to 38.3 µM), inactives show at the top dose activity change, negative = inhibition, hits mostly inhibitors;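 note: loss of luciferase light is scored as toxicity; potency is the fitted concentration of half-maximal effect; % is set by controls: 0 for no effect and ±100 for the full control effect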
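Here, cytotoxicity is scored as loss of luminescence. The MLSMR collection was tested on cells seeded in medium containing 10% Nu serum, with a 24 hr compound exposure preceded by 12 hours of culture.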
GLP-1R agonist: GLP-1 receptor (human) agonism. HEK293 GLP-1R CRE-luciferase, luminescence, 4-6 h; cells express a hypersensitive GLP-1R form. Potency, µM (highest dose often 45.6 µM), inactives show at the top dose activation, usual class: activators. 380,000 compounds, 0.007% hits. AID 624172; note: potency is the fitted concentration of half-maximal effect; % of control where 0% means no effect
LDHA block: inhibitors of human lactate dehydrogenase A. P00338. 480,000 compounds, 0.15% hits. purified LDHA, NADH/diaphorase-resazurin fluorescence; active compounds read low. activity change, % (values are at about 110 or 230 µM); in the data active = activity change below about -30%; inconclusive = mostly about -25% to -30%;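 note: plate controls were DMSO wells for no effect and wells without enzyme for full effect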
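LDH5 2 nM; NADH 0.06 mM, pyruvate 0.2 mM; 200 mM Tris pH 7.4, EDTA, Tween-20; 5 min RT. Detection: diaphorase 0.133 mg/mL + resazurin 37 µM, fluorescence ex540/em590 at 0 and 20 min; normalized to enzyme-free and DMSO wells.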
GLP1R inv ag: GLP-1 receptor (human) inverse agonism; HEK293 GLP-1R CRE-luciferase, luminescence, 24 h; GLP-1R form is constitutively active; Potency, µM (series often up to 38.3 µM), inactives show top-dose activity change, negative = inhibition, usual class: inhibitors; 410,000 compounds, 1.6% hits; note: potency is the fitted concentration of half-maximal effect; % is set by controls: 0 for no effect and ±100 for the full control effect; nearly all actives have a fitted effect of over 55% in size
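Inverse agonists were sought by their lowering of basal cAMP reporter luciferase output in HEK293 cells stably carrying constitutively active human GLP-1R, after 24 h compound treatment.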
IDH1 R132H inh: human IDH1 R132H inhibition; O75874; IDH1-R132H enzyme, NADPH consumption, diaphorase/resazurin fluorescence; AID 602179; 390,000 compounds, 0.093% hits; Potency, µM (titrated, usually from 76.6 µM), for the others: top-dose activity change, negative = inhibition, hits mostly inhibitors; note: potency is the fitted concentration of half-maximal effect; % is set by controls: 0 for no effect and ±100 for the full control effect; nearly all actives have a fitted effect of over 65% in size
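IDH1-R132H (0.5 ug/mL) preincubated 30 min with compound, then NADPH (0.016 mM) and alpha-KG (2 mM) added; 80 min at RT, pH 7.5. Remaining NADPH coupled via diaphorase/resazurin to fluorescence (540/590 nm); concentration-response curves normalized to no-enzyme control.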
PTHR1 ag: PTHR1 (human) receptor agonism; Q03431; HEK293 GP2 PTHR1 cells, GloSensor cAMP luminescence, 1 h; Potency, µM (series often up to 115 µM), for the others: at the top dose activation, actives largely listed as activators; 410,000 compounds, 0.075% hits; note: potency is the fitted concentration of half-maximal effect; nearly all actives have a fitted effect of over 55% in size
Target sequence (Q03431 whole entry, looked up): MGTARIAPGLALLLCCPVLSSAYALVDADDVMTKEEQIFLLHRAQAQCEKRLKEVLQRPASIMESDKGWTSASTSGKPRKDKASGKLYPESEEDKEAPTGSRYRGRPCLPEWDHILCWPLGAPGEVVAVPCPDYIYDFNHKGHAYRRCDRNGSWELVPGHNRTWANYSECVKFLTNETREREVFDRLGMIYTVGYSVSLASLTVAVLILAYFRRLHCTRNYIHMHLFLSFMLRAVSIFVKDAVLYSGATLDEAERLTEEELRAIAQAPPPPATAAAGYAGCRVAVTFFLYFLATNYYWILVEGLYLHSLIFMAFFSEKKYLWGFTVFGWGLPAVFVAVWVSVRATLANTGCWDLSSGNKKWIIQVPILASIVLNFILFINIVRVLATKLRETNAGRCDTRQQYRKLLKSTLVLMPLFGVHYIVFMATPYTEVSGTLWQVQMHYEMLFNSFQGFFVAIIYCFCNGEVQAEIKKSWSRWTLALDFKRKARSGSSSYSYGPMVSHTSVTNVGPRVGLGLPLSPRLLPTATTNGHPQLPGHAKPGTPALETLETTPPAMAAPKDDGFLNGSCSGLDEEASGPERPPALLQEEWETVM
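HEK-293-derived GP2 cells expressing PTHR1 and a GloSensor cAMP reporter, 3,000/well, plated overnight, given luciferin plus IBMX (each 0.5 mM as added) for 1 h at 37 °C, then compound for 1 h at 37 °C. Luminescence was read after 15 min at room temperature.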
* hit, by the source's call; i = inactive; ? = inconclusive; · = no result given; [ ] = dose if it differs, or a comment. Compounds with a hit are over-represented: about 1.7% of the library has one in this group of screens. Unless noted, calls come from the whole dose curve; as a rule, active = well fitted curve in the direction sought with a large enough effect; inconclusive = small, poorly fitted or top-dose-only effect, or another doubt; inactive = no such curve, though single readings can be large; an effect the other way counts as inactive or inconclusive.

SMILES | HEK293 tox | GLP-1R agonist | LDHA block | GLP1R inv ag | IDH1 R132H inh | PTHR1 ag
O=C(NCc1ccccc1)C(c1ccccc1)n1c(-c2ccccn2)nc2ccccc21 (stereo unspecified) | -1.6% | · | 1.4 | 7.94µM* | · | -0.8%
COc1ccc(S(=O)(=O)N(CC(=O)Nc2ccc(Br)cc2)Cc2ccccc2)cc1 | -0.8% | · | -14.7 | -24.4% | 4.7% | i
CCOc1ccc(-c2n[nH]c(C)c2Oc2ccccc2OC)c(O)c1 | 3.9% | -2.2% | 6.3 | ? | 0.6% | -7.1%
O=C(NCCC1=CCCCC1)c1ccc(Cl)c(S(=O)(=O)N2CCOCC2)c1 | 6.3% | 14.5% | -5.4 | -1.2% | -1.0% | -20.4%[57.5 µM]
NC(N)=N/N=C/c1ccc(OS(=O)(=O)c2ccccc2)cc1 | ? | -4.8% | -3.6 | 6.31µM* | 1.6% | -1.3%
COc1ccccc1C(=O)N1CCN(c2oc(-c3cccc(C)c3)nc2C#N)CC1 | · | · | 2.6 | · | · | ·
Cc1ccccc1CN1C(=O)/C(=C\c2ccc(C(=O)NCCN3CCOCC3)cc2)Sc2ccccc21 | 39.1% | -2.0% | -2.5 | 11.2µM* | 1.5% | -19.7%
COc1ccccc1-c1noc(CN2CCCc3c(C(=O)NC(C)C)cccc32)n1 | · | · | 1.5 | · | · | ·
O=C(CN1c2ccccc2Sc2ccccc21)N/N=C/c1ccc([N+](=O)[O-])cc1 | -7.5% | 5.0% | -1.8 | 12.6µM* | 6.0% | -5.1%
CCc1ccc(OCCN)cc1 | · | · | -1.7 | · | · | ·
O=C(CCCCCNC(=O)N1CCn2c1nc1ccccc12)NCc1ccc(Cl)cc1 | -1.9% | 10.6% | 0.9 | ? | -6.4% | -12.7%
CCn1cc(/C=C(\NC(=O)c2ccco2)C(=O)N2CCOCC2)c2ccccc21 | · | · | 2.9 | · | · | ·
CC1(C)Cc2c(sc(NC(=O)COc3ccc(Cl)cc3)c2C#N)C(C)(C)N1 | 0.3% | 16.8% | -2.2 | 5.62µM* | 7.2% | i
COc1nc2ccccc2cc1-c1noc(-c2cccs2)n1 | · | · | -7.9 | · | · | ·
Cc1ccc2c(c1)/C(=C/c1ccccc1)C(=O)N2 | -6.3% | 8.6% | 1.2 | ? | 6.9% | -21.5%
COc1ccc(C2CCCN2CC(=O)N(CCC#N)c2ccccc2F)cc1 (stereo unspecified) | · | · | 4.8 | · | · | ·
CC12C(=O)N(c3nccs3)C(=O)C1(C)C1CCC2O1 (stereo unspecified) | ? | 3.4% | -6.4 | ? | 12.1% | -3.8%
CCn1cc(C(=O)NCCN(CC(C)C)CC(C)C)c(=O)c2cc(S(=O)(=O)N3CCOCC3)ccc21 | -17.8% | 8.7% | -2.5 | 7.94µM* | -13.9% | i
CC1=C(c2ccc(Cl)cc2)S(=O)(=O)NC1=NCCCN1CCN(c2cc(C)ccc2C)CC1 | 2.4% | · | -6.2 | ? | -7.7% | -23.7%
O=C(CSc1nnnn1-c1ccccc1)Nc1ccccc1 | 2.6% | 2.8% | -4.2 | -7.6% | 3.0% | -1.0%
Cc1ccc(-c2ccc([C@H]3[C@H]4C=CC[C@@H](C)[C@@H]4C(=O)N3Cc3ccccc3)c(F)c2)cc1 | 39.1% | 1.5% | 6.1 | -27.7% | 0.4%[38.3 µM] | -45.8%
CNCCC=C1c2ccccc2C=Cc2ccccc21 | 6.3% | 26.7% | -3.7 | 5.01µM* | -7.1% | i
CCOC(=O)c1c(NC(=S)N2CCN(C)CC2)sc(C)c1-c1ccccc1 | ? | -3.1% | 2.1 | 1.78µM* | 0.0% | -1.4%
N/C(=N\OC(=O)COc1ccc(Br)cc1Cl)c1ccccn1 | 65.0% | -5.6% | -0.9 | 10µM* | 3.7% | -20.0%
O=C(NCCn1cc(SCc2ccc(F)cc2)c2ccccc21)c1ccccc1F | -10.6% | -0.5% | -0.2 | 7.94µM* | 16.6% | -42.2%
CC1CCN(S(=O)(=O)c2ccc(-c3nc(C#N)c(NCCCn4ccnc4)o3)cc2)CC1 | · | · | 5.7 | · | · | ·
COc1cccc(NC(=S)NC2CC(C)CC(C)(C)C2)c1 (stereo unspecified) | ? | -0.5% | 5.1 | 8.91µM* | 17.0% | -6.2%
Cc1ccc(NC(=O)CSc2nnc(C)c(=O)n2N)cc1Cl | 1.8% | -1.7% | -11.6 | 42.8% | -6.6% | -46.5%
CCC(C)NS(=O)(=O)c1ccc(NC(=O)C(Sc2ccccc2)c2ccccc2)cc1 (stereo unspecified) | 8.6%[1.53 µM] | -5.1% | -3.6 | ? | 14.9% | -7.9%
